Laboratory results from PubChem BioAssay (NCATS).
Records with an inconclusive call do not appear. Active and inactive are the calls of the source. Calls come from the whole dose curve; as a rule, active = well fitted inhibition curve with a large enough effect; inconclusive = small, poorly fitted or top-dose-only effect; inactive = flat fitted curve, though single readings scatter.

Assays:
Assay in all cases: qHTS profiling for inhibitors of Plasmodium falciparum proliferation (AID 504749); note: nearly all actives have a fitted effect of over 60% in size
Conditions in all cases: P. falciparum in erythrocytes, SYBR Green DNA, 72 h; series mostly up to 28.7 µM
ECU = test system: ECU
Outline: (§1)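 Each compound contacts P. falciparum-infected red blood cells for 72 h at 37 C; lysis buffer (Tris, EDTA, saponin, Triton X, SYBR Green I) is added and fluorescence measured next morning; values normalized to controls.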

FAB9 = test system: FAB9
Outline: as §1

GB4 = test system: GB4
Outline: as §1

HB3 = test system: HB3
Outline: as §1

ICS = test system: ICS
Outline: as §1

JCK = test system: JCK
Outline: as §1

N140 = test system: N140
Outline: as §1

P93_24 = test system: P93_24
Outline: as §1

P94_40 = test system: P94_40
Outline: as §1

PAD = test system: PAD
Outline: as §1

PC15 = test system: PC15
Outline: as §1

PC26 = test system: PC26
Outline: as §1

PC49 = test system: PC49
Outline: as §1

SC27B = test system: SC27B
Outline: as §1

TAB109 = test system: TAB109
Outline: as §1

TAB113 = test system: TAB113
Outline: as §1

TAB165 = test system: TAB165
Outline: as §1

W2 = test system: W2
Outline: as §1

Measured: Potency
Potency is the fitted concentration of half-maximal effect.

Nc1nccs1
inactive: all assays above

COc1cc(C)c(/C=C/C(C)=C/C=C/C(C)=C/C(=O)O)c(C)c1C
inactive: all assays above

FC(F)(F)COCC(F)(F)F
inactive: all assays above

NCC[C@H](O)C(=O)N[C@@H]1C[C@H](N)[C@@H](O[C@H]2O[C@H](CN)CC[C@H]2N)[C@H](O)[C@H]1O[C@H]1O[C@H](CO)[C@@H](O)[C@H](N)[C@H]1O
inactive: all assays above

CC(=O)[C@H]1CC[C@H]2[C@@H]3C=CC4=CC(=O)CC[C@@]4(C)[C@H]3CC[C@]12C
inactive: all assays above

CCCCC(CC)COS(=O)(=O)O (stereo not given)
inactive: all assays above

CN(CCO)CC(O)Cn1cnc2c1c(=O)n(C)c(=O)n2C (stereo not given) (tested in a mixture with another compound)
inactive: all assays above

Nc1nc(=O)n([C@@H]2CS[C@H](CO)O2)cc1F
inactive: all assays above

Cc1cc(-c2ccc(N=Nc3ccc4c(S(=O)(=O)O)cc(S(=O)(=O)O)c(N)c4c3O)c(C)c2)ccc1N=Nc1ccc2c(S(=O)(=O)O)cc(S(=O)(=O)O)c(N)c2c1O
inactive: all assays above

CCCCCCCCCCCC(=O)OCC(O)CO (stereo not given)
inactive: all assays above

Cc1ncc(C[n+]2csc(CCOP(=O)(O)OP(=O)(O)O)c2C)c(N)n1
inactive: all assays above

CNC(=O)OCc1cccc(COC(=O)NC)n1
inactive: all assays above

COc1ccc(C(=O)CCC(=O)O)c2ccccc12
inactive: all assays above

O=C(/C=C/c1cccc(F)c1)NC1CC1
inactive: all assays above

FC(F)OC(Cl)C(F)(F)F (stereo not given)
inactive: all assays above

O=C(O)COc1ccc(CCNS(=O)(=O)c2ccccc2)s1
inactive: all assays above

O=C(O)c1ccc(OCCn2ccnc2)cc1
inactive: all assays above

CCC(C(=O)NC(N)=O)c1ccccc1 (stereo not given)
inactive: all assays above

OCC(O)CO
inactive: all assays above

CC1C(=O)CC2C3(C)CCC2(C(C)C(=O)O)C(=O)C13 (stereo not given)
inactive: all assays above

CC(O)CN(C)C (stereo not given)
inactive: all assays above

Cc1ccc(S(=O)(=O)O)cc1C
inactive: all assays above

CC(C)O
inactive: all assays above

CN(C)C=Nc1c(I)cc(I)c(CCC(=O)O)c1I
inactive: all assays above

[O]=[Bi][O][Bi]=[O]
inactive: all assays above

CCCC(=O)O
inactive: all assays above

NC(=O)[C@H]1O[C@@H](O)[C@H](O)[C@@H](O)[C@@H]1O
inactive: all assays above

CCOc1ccc(NC(=S)Nc2ccc(OCC)cc2)cc1
inactive: all assays above

C=CC[C@@H]1/C=C(\C)C[C@H](C)C[C@H](OC)[C@H]2O[C@@](O)(C(=O)C(=O)N3CCCC[C@H]3C(=O)O[C@H](/C(C)=C/[C@@H]3CC[C@@H](O)[C@H](OC)C3)[C@H](C)[C@@H](O)CC1=O)[C@H](C)C[C@@H]2OC
active: ECU 1.26 µM | FAB9 2 µM | GB4 3.79 µM | HB3 1 µM | ICS 0.447 µM | JCK 3.98 µM | N140 0.891 µM | P93_24 2 µM | P94_40 2 µM | PAD 1.41 µM | PC15 2.24 µM | PC26 1.69 µM | PC49 2 µM | SC27B 1.78 µM | TAB109 2 µM | TAB113 1.78 µM | TAB165 1.41 µM | W2 0.338 µM

O=C(NNCS(=O)(=O)O)c1ccncc1
inactive: all assays above

C=C1C(CCl)(CCl)C2(Cl)C(Cl)C(Cl)C1(Cl)C2(Cl)Cl (stereo not given)
active: ECU 2 µM | FAB9 3.55 µM | GB4 2.13 µM | HB3 2.51 µM | ICS 0.355 µM | JCK 10 µM | N140 2 µM | P93_24 2 µM | P94_40 2.51 µM | PAD 0.708 µM | PC15 2 µM | PC26 1.9 µM | PC49 3.98 µM | SC27B 1.78 µM | TAB109 3.16 µM | TAB113 2.82 µM | TAB165 1.78 µM | W2 0.849 µM

C=CCN1CCCC1CNC(=O)c1cc(S(N)(=O)=O)cc(OC)c1OC (stereo not given)
inactive: all assays above

CCCCCCCCCCCCCC(=O)OCC(COP(=O)([O-])OCC[N+](C)(C)C)OC(=O)CCCCCCCCCCCCC (stereo not given)
inactive: all assays above

CN1C(=O)C[C@@H](C(=O)N[C@@H](Cc2cnc[nH]2)C(=O)N2CCC[C@H]2C(N)=O)NC1=O
inactive: all assays above

CC(C)(COP(=O)(O)OP(=O)(O)OC[C@H]1O[C@@H](n2cnc3c(N)ncnc32)[C@H](O)[C@@H]1OP(=O)(O)O)C(O)C(=O)NCCC(=O)NCCS (stereo not given in full)
inactive: all assays above

Cc1nc(NS(=O)(=O)c2ccc(N)cc2)nc(C)c1Br
inactive: all assays above

CCN(CC)CCOC(=O)c1cccnc1
inactive: all assays above

NC(=O)[C@@H]1CCCN1C(=O)[C@H](Cc1cnc[nH]1)NC(=O)[C@@H]1CCC(=O)N1
inactive: all assays above

Cc1ccccn1
inactive: all assays above

O=C1CCC(=O)N1CO
inactive: all assays above

CC(C)CCCC(C)NC(C)C (stereo not given)
inactive: all assays above

O=P(O)(O)OC[C@H](O)CO
inactive: all assays above

CN1CCC(OC(=O)C(Oc2ccc(Cl)cc2)Oc2ccc(Cl)cc2)CC1
inactive: all assays above

CCc1ccc(S(=O)(=O)O)cc1
inactive: all assays above

CCOC(=O)Cc1ccc(-c2ccccc2)cc1
active: N140 0.224 µM
inactive: all other assays above

O=P(O)(O)OC[C@H]1O[C@](O)(COP(=O)(O)O)[C@@H](O)[C@@H]1O
inactive: all assays above

Oc1cc(O)cc(O)c1
inactive: all assays above

NC(=O)Oc1ccc(Cc2ccccc2)cc1
inactive: all assays above

C[Si](C)(C)O[Si](C)(C)C
inactive: all assays above

NCC(O)CC(=O)O (stereo not given)
inactive: all assays above

CCOC(=S)SSC(=S)OCC
inactive: all assays above

Cc1c(Cl)cccc1Nc1ncccc1C(=O)O
inactive: all assays above

N=C(N)n1cccn1
inactive: all assays above

CCCOc1cc(N)ccc1C(=O)OCCN(CC)CC
inactive: all assays above

Cc1ncc[nH]1
inactive: all assays above
